Data on one compound can be found in PubChem BioAssay (NCATS).

The structures appear in SMILES notation. Several values for one entry are separate records, joined by “and”; a condition that tells them apart may be missing. Equal values may be shown once. Results filed as inconclusive are left out. Activity calls are given as the source filed them. Unless noted, calls come from the whole dose curve; as a rule, active = well fitted curve in the direction sought with a large enough effect; inconclusive = small, poorly fitted or top-dose-only effect, or another doubt; inactive = no such curve, though single readings can be large; an effect the other way counts as inactive or inconclusive.

The nature of assay [1]: qHTS Assay for Lipid Storage Modulators (AID 1519). The conditions noted are these: Drosophila S3 cells, BODIPY lipid droplet/cell ratio, laser cytometry; measured here: lipid channel max response; cells loaded with oleic acid. The procedure, abridged: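 Cells seeded at 5,000 per well were treated with compounds over a concentration series and loaded with oleic acid (400 uM, as added). Lipid droplet fluorescence (488 nm excitation, 500-530 nm channel) was read by laser-scanning cytometry and normalized to 20 uM Triacsin C.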
In general terms: qHTS replaces the single test concentration by a dilution series.

In assay [2] the target is DNA repair nuclease/redox regulator APEX1 (Homo sapiens) (UniProt P27695). The assay can be described thus: qHTS Validation Assay for Inhibitors of the Human Apurinic/apyrimidinic Endonuclease 1 (APE1) (AID 1705;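 note: TAMRA fluorescence gain over two minutes as APE1 cuts a quenched THF abasic duplex; % is set by controls: 0 for no effect and ±100 for the full control effect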). The conditions noted are these: purified APE1 endonuclease activity, fluorescence, titration; series mostly up to 57.1 µM. The procedure, abridged:
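qHTS, 1536-well. APE1 + cpd 15 min RT → 50 nM TAMRA/BHQ-2 THF-abasic dsDNA substrate → kinetic fluorescence, 3 reads/60 s; delta(read3−read1) = reaction progress. No-enzyme buffer = negative control.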

The nature of assay [3]: Counterscreen for APE1 Inhibitors: Fluorescent Dye Displacement Validation Assay (AID 1707).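 Note: plate controls were ThO with dsDNA and no compound for no effect and ThO without dsDNA for full effect.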 The conditions noted are these: fluorescent dye displacement from DNA; series mostly up to 57.1 µM. The procedure, abridged:
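Compounds are scored by their ability to displace Thiazole Orange (250 nM) from a 50 nM TAMRA-tagged duplex bearing a tetrahydrofuran abasic site. Buffer is 50 mM Tris-HCl pH7.5, 50mM NaCl, 2 mM MgCl2, 0.01% Tween-20.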
(The purpose of a counterscreen is to sort out artefacts and off-target activity.)

Assay [4] addresses Endonuclease 4 (Escherichia coli (strain K12)) (UniProt P0A6C1). The assay can be described thus: Counterscreen for APE1 Inhibitors: qHTS Validation Assay for Inhibitors of Endonuclease IV (AID 1708). Note: % is set by controls: 0 for no effect and ±100 for the full control effect. The conditions noted are these: E. coli endonuclease IV, DNA cleavage fluorescence; series mostly up to 57.1 µM. The procedure, abridged:
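2 nM enzyme was preincubated with compounds for 15 min at room temperature in 50 mM Tris-HCl pH 7.5, 50 mM NaCl, 2 mM MgCl2, 1 mM DTT, 0.01% Tween-20. 50 nM THF-abasic TAMRA/BHQ-2 duplex substrate started the reaction.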

A short description of assay [5]: qHTS for differential inhibitors of proliferation of Plasmodium falciparum line GB4 (AID 1816).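 Note: parasite growth measured after 72 h incubation; 0% = vehicle DMSO and -100% = reference inhibitor.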 The following applies: Potency: Plasmodium falciparum GB4 proliferation inhibition; series mostly up to 28.7 µM.
Assay [6] in a line: qHTS for differential inhibitors of proliferation of Plasmodium falciparum line 3D7 (AID 1876).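 Note: parasite growth measured after three days of culture; 0% = vehicle wells and -100% = reference inhibitor wells.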 The conditions noted are these: P. falciparum 3D7 proliferation inhibition; series mostly up to 28.7 µM.
Assay [7] is described as follows: qHTS for differential inhibitors of proliferation of Plasmodium falciparum line D10 (AID 1877).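 Note: parasites grown with compound for 72 h before DNA staining; plate controls were vehicle wells for no effect and reference inhibitor wells for full effect.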 The following applies: series mostly up to 28.7 µM.
The nature of assay [8]: qHTS for differential inhibitors of proliferation of Plasmodium falciparum line Dd2 (AID 1882).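 Note: compound exposure of 72 h on infected erythrocytes; plate controls were DMSO vehicle for no effect and 0.29 µM artemisinin for full effect; nearly all actives have a fitted effect of over 65% in size.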 The conditions noted are these: Potency: Plasmodium falciparum Dd2 proliferation inhibition; series mostly up to 28.7 µM. The procedure, abridged:
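SYBR Green I DNA fluorescence read-out, ex 485/em 535 nm. Signals were normalized to 0.29 uM artemisinin and DMSO wells, then corrected using vehicle-only plates flanking each stack. Parasite growth ran 72 h in erythrocytes before lysis.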

A short description of assay [9]: qHTS for differential inhibitors of proliferation of Plasmodium falciparum line W2 (AID 1883).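 Note: parasites grown with compound for 72 h before lysis and staining; 0% = vehicle wells and -100% = control inhibitor wells.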 The following applies: Potency: Plasmodium falciparum W2 proliferation inhibition; series mostly up to 28.7 µM.
A short description of assay [10]: qHTS for differential inhibitors of proliferation of Plasmodium falciparum line HB3 (AID 1886).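 Note: parasites grown with compound for 72 h before SYBR Green readout; plate controls were vehicle for no effect and reference inhibitor for full effect.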 The conditions noted are these: Potency: Plasmodium falciparum HB3 proliferation inhibition; series mostly up to 28.7 µM.
Assay [11] in a line: qHTS Assay for Modulators of Human Peripheral Myelin Protein 22 (PMP22) Expression/Activity (AID 1967; active = well fitted curve in the direction sought with a large enough effect in the signal ratio; the % refers to the signal ratio;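 note: 0% = untreated cells and 100% end not stated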). The conditions noted are these: Cell-based PMP22 reporter, dual-color luciferase ratio, 0% = compound-free control cells, mouse Pmp22 promoter in mouse Schwann cells; series mostly up to 115 µM. The procedure, abridged: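 Luminescence ratio of Pmp22 promoter-driven green luciferase to EF-alpha-driven red luciferase, in engineered mouse MSC80 Schwann cells, served as read-out. Compounds were incubated 24h; untreated cells defined 0% Activity; curves were classified by r2, magnitude and activity.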

Assay [12] has as its target ATP-dependent DNA helicase Q1 (Homo sapiens) (UniProt P46063). The assay can be described thus: qHTS Validation Assay for Inhibitors of RecQ-Like Dna Helicase 1 (RECQ1) (AID 2353).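 Note: plate controls were DMSO vehicle for no effect and enzyme-free control for full effect.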 The following applies: recombinant RECQ1 helicase DNA unwinding assay; series mostly up to 25.6 µM. Put shortly: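 50 nM RECQ1T1 preincubated 15 min with compound in Tris pH 8.0 buffer with MgCl2, DTT, Tween-20 and 2.5 ug/ml poly(dI-dC); started with 200 nM TAMRA/BHQ-2 forked duplex and 2 mM ATP. Unwinding read as fluorescence (525/598 nm), two reads 2 h apart.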

Assay [13] can be described thus: Validation screen for small molecules that induce DNA re-replication in MCF 10A normal breast cells (AID 463097). Note: 0% is about no effect; nearly all actives have a fitted effect of over 60% in size. The conditions noted are these: MCF 10A cells, DNA re-replication phenotype imaging; series mostly up to 46.1 µM. The procedure, abridged: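 Image-based qHTS: normal breast cells are incubated with compound for 48 hr, stained with Hoechst, and scanned for total nuclear fluorescence. Compounds raising the fraction of nuclei with elevated DNA content count as re-replication inducers.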

A short description of assay [14]: Quantitative high throughput screen for delayed death inhibitors of the malarial parasite plastid, 96 hour incubation (AID 488745). Note: % is set by controls: 0 for no effect and ±100 for the full control effect; nearly all actives have a fitted effect of over 70% in size. The conditions noted are these: Plasmodium falciparum growth; series mostly up to 28.7 µM. The procedure, abridged:
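P. falciparum carrying an integrated firefly luciferase reporter, grown in erythrocytes (2% hematocrit, 0.1% parasitemia final) in RPMI 1640/0.5% Albumax, was exposed to compound for 96 h (two generations) at 37 C, 5% CO2. Luminescence decrease indicated growth inhibition.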

Assay [15] in a line: Quantitative high throughput screen for delayed death inhibitors of the malarial parasite plastid, 48 hour incubation (AID 488752). Note: % is set by controls: 0 for no effect and ±100 for the full control effect; nearly all actives have a fitted effect of over 65% in size. The following applies: Plasmodium falciparum growth; series mostly up to 28.7 µM. Put shortly: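 Erythrocytes infected with P. falciparum carrying an integrated firefly luciferase reporter (2% hematocrit, 0.1% parasitemia final) were exposed to compounds in RPMI 1640/0.5% Albumax for 48 h at 37 C, 5% CO2. Growth inhibition was scored as reduced luminescence.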

Assay [16] has as its target M-phase phosphoprotein 8 (Homo sapiens) (UniProt Q99549). Nature of the assay: qHTS Validation Assay for Inhibitors for MPP8 Chromodomain Interactions with Methylated Histone Tails (AID 488949).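 Note: 50 nM MPP8 with 50 nM peptide preformed then compounds added for 30 min; AlphaScreen signal from MPP8 chromodomain bound to biotinylated H3K9me3 peptide; top concentration of the series differs between compounds; % is set by controls: 0 for no effect and ±100 for the full control effect; nearly all actives have a fitted effect of over 55% in size.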 The following applies: AlphaScreen MPP8 binding to H3K9me3 peptide; series mostly up to 114 µM. Put shortly:
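50 nM MPP8 + 50 nM b-H3K9me3 peptide, PBS pH 7.4/0.01% Tween-20, 30 min RT; + cpd 30 min RT; + AlphaScreen donor/Ni-chelate acceptor beads 10 ug/mL final, 30 min dark; luminescence read.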

The target of assay [17] is Thyrotropin receptor (Homo sapiens) (UniProt P16473). The assay can be described thus: qHTS Assay for Antagonists of the Thyroid Stimulating Hormone Receptor (AID 488980). Note: 0% is about no effect. The conditions noted are these: TSHR-expressing cells, cAMP antagonist read-out; series mostly up to 57.5 µM. Put shortly: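 Readout is cAMP by HTRF competition between cellular cAMP and cAMP-d2 for a cryptate-labelled antibody. Antagonism was assessed in TSHR-transfected HEK293 cells stimulated with 4 nM TSH (EC80, final) in the presence of RO 20-1724.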
Sequence of Thyrotropin receptor (Homo sapiens) (P16473 whole entry, looked up): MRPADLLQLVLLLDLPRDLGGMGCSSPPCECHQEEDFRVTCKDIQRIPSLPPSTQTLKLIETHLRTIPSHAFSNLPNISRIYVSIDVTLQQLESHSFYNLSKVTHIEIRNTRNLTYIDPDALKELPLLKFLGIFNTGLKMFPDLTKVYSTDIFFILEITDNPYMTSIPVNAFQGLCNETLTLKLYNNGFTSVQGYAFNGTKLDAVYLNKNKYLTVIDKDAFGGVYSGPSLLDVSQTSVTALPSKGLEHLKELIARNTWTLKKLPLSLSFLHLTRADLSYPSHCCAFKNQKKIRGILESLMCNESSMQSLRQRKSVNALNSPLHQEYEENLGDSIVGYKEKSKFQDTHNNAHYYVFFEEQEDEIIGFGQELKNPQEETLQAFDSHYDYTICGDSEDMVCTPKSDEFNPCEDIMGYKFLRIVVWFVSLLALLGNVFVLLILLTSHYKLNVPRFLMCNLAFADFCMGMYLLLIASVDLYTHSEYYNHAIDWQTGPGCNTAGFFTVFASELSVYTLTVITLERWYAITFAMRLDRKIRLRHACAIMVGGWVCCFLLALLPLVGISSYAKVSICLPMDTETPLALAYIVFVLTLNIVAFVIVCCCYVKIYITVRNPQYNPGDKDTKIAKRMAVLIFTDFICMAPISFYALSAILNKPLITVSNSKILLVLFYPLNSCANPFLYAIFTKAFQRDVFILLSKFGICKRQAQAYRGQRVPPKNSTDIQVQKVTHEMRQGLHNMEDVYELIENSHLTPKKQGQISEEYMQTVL

For assay [18], the target named is Thyrotropin-releasing hormone receptor (Homo sapiens) (UniProt P34981). The assay can be described thus: qHTS for Small Molecule Agonists and Allosteric Enhancers of Human TRH Receptor: Validation Screen for Agonists (AID 493127;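 active = calcium activation more than 3 SD above the typical response in the agonist read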;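 note: intracellular calcium rise by fluo-8 fluorescence before TRH EC20 addition; 0% is about no effect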). The conditions noted are these: TRH receptor agonist cell assay; at 2 µM; stronger effect = higher value. The procedure, abridged:
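TRHR-expressing cells were plated overnight in serum-containing medium, then loaded with fluo-8 calcium dye at room temperature for 30 min–1.5 h. After a 10 s baseline, compound was pin-transferred and calcium fluorescence (ex 480/em 530) read kinetically for agonist response.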

Assay [19] has as its target Galactokinase (Homo sapiens) (UniProt P51570). The assay can be described thus: qHTS Validation Assay for Inhibitors of Human Galactokinase (GALK) (AID 493189). Note: 0% is about no effect. The following applies: purified human GALK enzyme activity, qHTS 7-point titration; series mostly up to 57.5 µM. The procedure, abridged:
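5 nM GALK / 100 uM galactose / 35 uM ATP, 20 mM HEPES pH8.0, 5 mM MgCl2, 60 mM NaCl, 1 mM DTT, 0.01% BSA (final). RT 1 h; Kinase-Glo Plus luminescence.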

Assay [20] can be described thus: Validation screen for small molecules that induce DNA re-replication in SW480 colon adenocarcinoma cells (AID 504364). Note: 0% is about no effect. The following applies: DNA re-replication phenotype (high-content imaging); series mostly up to 46.1 µM. The procedure, abridged:
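SW480 cells seeded at 250 per well were exposed to compound or DMSO for 48 hr at 37 C, 5% CO2, then stained with Hoechst for 40 min. DNA content per nucleus was imaged (405 nm ex, 500-530 nm em).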

The target of assay [21] is DNA dC->dU-editing enzyme APOBEC-3G (Homo sapiens) (UniProt Q9HC16). The assay can be described thus: qHTS for inhibitors of Vif-A3G interactions: Validation (AID 588379). Note: 0% is about no effect. The conditions noted are these: Vif-A3G protein interaction assay; series mostly up to 46.1 µM. The procedure, abridged:
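HeLa cells stably expressing Vif and A3G-eYFP, 700 cells/well, incubated overnight at 37 deg C, then exposed to compound overnight at 37 deg C. Inhibition of Vif-mediated degradation read as increased yellow fluorescence (Ex 488/Em 500-530) by laser-scanning cytometry.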

For assay [22], the system named is Zika virus NS2B-NS3 protease. Nature of the assay: Primary screen GU AMC qHTS for Zika virus inhibitors (AID 1347154).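 Note: 0% = no-inhibitor control and -100% = no-enzyme control; nearly all actives have a fitted effect of over 70% in size.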 The following applies: Zika NS2B-NS3 unlinked protease, AMC fluorogenic substrate; series mostly up to 54.1 µM. Put shortly: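 Unlinked Zika NS2B hydrophilic domain/NS3 protease domain noncovalent complex (25 nM final) in 10 mM Tris-HCl pH 8.0, 0.01% Tween 20, with AMC peptide substrate. Fluorescence (ex 340, em 450 nm) change over 15 min, room temperature; percent inhibition fitted to 4-parameter Hill equation.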

Assay [23] is described as follows: Primary qHTS for small molecule stabilizers of the endoplasmic reticulum resident proteome: Secreted ER Calcium Modulated Protein (SERCaMP) assay (AID 1508630). Note: % is set by controls: 0 for no effect and ±100 for the full control effect. The conditions noted are these: SH-SY5Y GLuc-SERCaMP (Gaussia luciferase released on ER calcium loss) secretion, thapsigargin, luminescence; series mostly up to 38.4 µM. The procedure, abridged: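 GLuc-SERCaMP-expressing SH-SY5Y cells, pretreated 16 h with compound, are challenged with thapsigargin to empty ER calcium stores; after 4 h, coelenterazine is added directly to the medium and luminescence is imaged.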

Sequence of M-phase phosphoprotein 8 (Homo sapiens) (Q99549 whole entry, looked up): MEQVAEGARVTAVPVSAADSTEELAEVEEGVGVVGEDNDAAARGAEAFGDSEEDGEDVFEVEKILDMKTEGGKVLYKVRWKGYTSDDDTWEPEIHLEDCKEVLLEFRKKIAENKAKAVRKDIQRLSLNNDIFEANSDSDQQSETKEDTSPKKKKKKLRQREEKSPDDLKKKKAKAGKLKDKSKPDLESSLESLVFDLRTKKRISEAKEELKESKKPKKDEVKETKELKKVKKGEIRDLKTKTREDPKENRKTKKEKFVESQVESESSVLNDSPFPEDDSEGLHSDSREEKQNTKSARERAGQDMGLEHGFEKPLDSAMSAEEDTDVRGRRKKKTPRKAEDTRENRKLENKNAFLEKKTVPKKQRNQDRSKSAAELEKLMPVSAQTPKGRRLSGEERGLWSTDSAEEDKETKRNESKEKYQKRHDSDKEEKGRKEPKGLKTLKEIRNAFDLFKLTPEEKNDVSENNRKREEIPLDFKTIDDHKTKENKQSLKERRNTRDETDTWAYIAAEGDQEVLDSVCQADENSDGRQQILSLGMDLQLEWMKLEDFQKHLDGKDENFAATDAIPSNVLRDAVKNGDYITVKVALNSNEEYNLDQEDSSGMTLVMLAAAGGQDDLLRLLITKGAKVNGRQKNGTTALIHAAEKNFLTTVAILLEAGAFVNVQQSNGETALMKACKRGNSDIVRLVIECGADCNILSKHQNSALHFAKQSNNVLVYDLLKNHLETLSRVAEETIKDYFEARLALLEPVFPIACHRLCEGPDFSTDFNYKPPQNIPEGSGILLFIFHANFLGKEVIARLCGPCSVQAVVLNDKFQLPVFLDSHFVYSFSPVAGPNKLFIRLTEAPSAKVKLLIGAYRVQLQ
Sequence of Thyrotropin-releasing hormone receptor (Homo sapiens) (P34981 whole entry, looked up): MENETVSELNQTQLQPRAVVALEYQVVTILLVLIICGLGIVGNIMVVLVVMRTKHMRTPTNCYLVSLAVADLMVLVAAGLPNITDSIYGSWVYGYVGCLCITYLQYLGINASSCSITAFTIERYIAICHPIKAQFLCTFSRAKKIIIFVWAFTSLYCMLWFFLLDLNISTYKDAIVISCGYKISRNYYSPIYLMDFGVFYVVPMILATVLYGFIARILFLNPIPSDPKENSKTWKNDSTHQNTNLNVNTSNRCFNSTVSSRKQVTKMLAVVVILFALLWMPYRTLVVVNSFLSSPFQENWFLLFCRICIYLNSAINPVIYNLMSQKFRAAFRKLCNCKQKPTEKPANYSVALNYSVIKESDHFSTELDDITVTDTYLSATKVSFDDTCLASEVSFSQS
Sequence of ATP-dependent DNA helicase Q1 (Homo sapiens) (P46063 whole entry, looked up): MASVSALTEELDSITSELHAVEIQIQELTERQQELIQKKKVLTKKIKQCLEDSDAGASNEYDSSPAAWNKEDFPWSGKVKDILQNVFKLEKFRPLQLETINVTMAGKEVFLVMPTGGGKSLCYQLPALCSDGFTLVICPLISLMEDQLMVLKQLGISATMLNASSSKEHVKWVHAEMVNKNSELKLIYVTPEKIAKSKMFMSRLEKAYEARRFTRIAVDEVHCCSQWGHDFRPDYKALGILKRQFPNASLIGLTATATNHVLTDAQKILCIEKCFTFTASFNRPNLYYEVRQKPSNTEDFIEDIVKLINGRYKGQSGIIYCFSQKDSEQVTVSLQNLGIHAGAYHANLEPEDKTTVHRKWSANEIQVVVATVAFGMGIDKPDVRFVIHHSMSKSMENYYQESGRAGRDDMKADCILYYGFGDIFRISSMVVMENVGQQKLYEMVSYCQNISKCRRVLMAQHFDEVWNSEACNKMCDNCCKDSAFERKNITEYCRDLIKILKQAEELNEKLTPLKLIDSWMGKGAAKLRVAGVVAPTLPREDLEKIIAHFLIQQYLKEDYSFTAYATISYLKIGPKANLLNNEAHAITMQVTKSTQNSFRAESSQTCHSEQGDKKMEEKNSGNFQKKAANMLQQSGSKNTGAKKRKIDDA
Sequence of DNA dC->dU-editing enzyme APOBEC-3G (Homo sapiens) (Q9HC16 whole entry, looked up): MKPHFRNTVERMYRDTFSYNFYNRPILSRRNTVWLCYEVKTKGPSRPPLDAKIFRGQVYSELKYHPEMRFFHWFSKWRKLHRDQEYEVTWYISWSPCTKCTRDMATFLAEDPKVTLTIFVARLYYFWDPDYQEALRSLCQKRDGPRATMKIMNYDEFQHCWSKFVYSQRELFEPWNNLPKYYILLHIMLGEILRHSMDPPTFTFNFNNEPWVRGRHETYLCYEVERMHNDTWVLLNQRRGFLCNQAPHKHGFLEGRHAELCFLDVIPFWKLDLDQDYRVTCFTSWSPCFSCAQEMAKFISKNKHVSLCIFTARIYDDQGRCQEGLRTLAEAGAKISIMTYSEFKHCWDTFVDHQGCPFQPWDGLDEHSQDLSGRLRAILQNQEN
Sequence of Galactokinase (Homo sapiens) (P51570 whole entry, looked up): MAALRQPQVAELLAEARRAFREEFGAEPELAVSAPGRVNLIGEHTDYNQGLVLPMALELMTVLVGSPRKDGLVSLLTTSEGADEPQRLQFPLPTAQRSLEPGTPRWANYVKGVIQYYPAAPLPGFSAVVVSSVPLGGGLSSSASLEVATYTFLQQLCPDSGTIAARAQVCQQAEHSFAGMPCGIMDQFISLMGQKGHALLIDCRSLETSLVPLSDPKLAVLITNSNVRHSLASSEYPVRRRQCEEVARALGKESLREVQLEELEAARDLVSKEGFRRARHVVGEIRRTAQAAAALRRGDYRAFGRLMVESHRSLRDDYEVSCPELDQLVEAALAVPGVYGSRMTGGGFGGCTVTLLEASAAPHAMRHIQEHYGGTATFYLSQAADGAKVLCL
Sequence of DNA repair nuclease/redox regulator APEX1 (Homo sapiens) (P27695 whole entry, looked up): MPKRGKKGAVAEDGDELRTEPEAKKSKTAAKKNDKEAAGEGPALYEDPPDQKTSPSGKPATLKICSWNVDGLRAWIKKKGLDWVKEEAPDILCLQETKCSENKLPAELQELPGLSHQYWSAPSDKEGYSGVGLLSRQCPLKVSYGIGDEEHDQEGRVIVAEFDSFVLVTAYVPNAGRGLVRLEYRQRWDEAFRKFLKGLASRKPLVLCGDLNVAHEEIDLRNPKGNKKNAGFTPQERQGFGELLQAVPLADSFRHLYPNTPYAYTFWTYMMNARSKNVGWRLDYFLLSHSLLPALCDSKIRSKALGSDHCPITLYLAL

In the case of `O=C(O)c1cc(=O)c2ccc(Cl)cc2[nH]1`, the max response in [1] was 22.6% and 6.02%. The Potency entry in assay [2], in assay [3], in [4], in assay [5], in assay [6] and in assay [7] was “inactive” in each case. Moreover, the Potency result in assay [8], in assay [9], in [10], in assay [12], in [13] and in [14] was “inactive” each time. Besides, the Potency result in [15], in assay [16], in assay [21], in assay [22] and in assay [23] was “inactive” throughout. Also, the outcome in [11], in [17], in assay [19] and in [20] was inactive. Also, in assay [18], the activation is 1.31% (inactive).
